# Bioassay records as filed in PubChem BioAssay.
# IEC-6 tox – IEC-6 cytotoxicity, counter-screen for KLF5 inhibitors. 290,000 tested, 0.78% active. inhibition, % at 5 µM. luminescence viability; in the data active = inhibition above about 22%;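 also: 0% = plate median of test compound wells and 100% = cytotoxic reference compound wells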
# Ba/F3 V617F tox – lowers viability of Ba/F3 cells expressing EpoR and JAK2V617F; AID 1446; inhibition, % at 5.6 µM; ATP luminescence; 220,000 tested, 1.1% active;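 active = inhibition above the campaign mean plus 3 SD over all tested compounds, cut at about 24% in these data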;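 also: cytokine-independent growth of Ba/F3 cells driven by EpoR plus mutant JAK2; 0% = DMSO-treated cells and 100% = JAK inhibitor I control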
# APP transl inh – APP translation inhibition | SH-SY5Y APP 5'UTR-luciferase reporter, luminescence | inhibition, % at 2 µM | 190,000 tested, 0.82% active | AID 1285;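 active = inhibition above a set limit, derived from the sample mean plus 3 SD, cut at about 45% in these data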
# BaF3 parental – parental Ba/F3 viability inhibition as JAK2V617F counter-screen; inhibition, % at 5.6 µM; CellTiter-Glo ATP luminescence; AID 1486; 220,000 tested, 1.1% active;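 active = inhibition above a per-campaign cutoff, the mean inhibition of all tested compounds plus 3 SD, cut at about 27% in these data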;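 also: 0% = DMSO wells and 100% = JAK Inhibitor I control wells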
# KLF5 inhibitor – inhibitors of KLF5 expression | AID 1700 | DLD-1 KLF5 promoter-luciferase reporter, luminescence | 290,000 tested, 0.23% active | inhibition, % at 5 µM;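 active = inhibition above a per-plate limit of that plate's mean compound inhibition plus 3 SD, cut at about 60% in these data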;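 also: 0% = DMSO wells and 100% = LY294002 at 200 µM; higher means less KLF5 promoter-driven luciferase light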
# Numbers without * were called inactive; · = not tested or not shown. An excerpt weighted towards active compounds, which were near 1.9% of everything screened.
SMILES,IEC-6 tox,Ba/F3 V617F tox,APP transl inh,BaF3 parental,KLF5 inhibitor
Cc1nnsc1S(=O)(=O)Cc1ccccc1C(F)(F)F,3,-2,4,6,-28
O=C(NC1=C(Nc2ccc(Cl)cc2)C(=O)c2ccccc2C1=O)c1ccccc1,8,-2,-7,4,14
COc1ccc(CNC(=S)Nc2cccc(F)c2)cc1,10,·,·,·,-34
COc1ccc(CNc2ncnc3c2[nH]c2ccccc23)cc1,10,1,·,1,-31
O=C(NNc1c2ccccc2nc2ccccc12)c1ccc(O)cc1O,5,72*,-12,77*,-24
CN(C)NC1=CC(=[N+]2CCCC2)CC(C)(C)C1,8,1,-20,3,-22
CN(C(=O)c1cccs1)c1ccc(OCC(=O)N2CCC(C(N)=O)CC2)cc1,-5,-2,20,1,-1
O=C(Cn1ncc(Cl)c(Cl)c1=O)N1CCN(Cc2ccccc2)CC1,10,1,90*,-3,-42
Cc1cc(Cl)ccc1OC(C)C(=O)Nc1ccc([N+](=O)[O-])cn1 (stereo not given),-4,-5,-9,1,-10
CC1(c2ccc(Cl)cc2Cl)OCC(Cn2ccnc2)O1 (stereo not given),2,0,-14,95*,-17
CCC1CCCCN1CCCNC(=O)c1ccc(N2CCOCC2)c(NS(=O)(=O)c2ccc(OC)cc2)c1 (stereo not given),-2,-8,0,52*,-15
S=C(Nc1ccc(Cl)cc1)N(CCCN1CCOCC1)Cc1ccco1,-5,37*,14,32*,-13
Cc1c(C#N)c(NC(=O)CCl)n(Cc2ccc(F)cc2)c1C,6,16,-12,-1,11
COc1ccc(N=C2S/C(=C\c3ccc(C)o3)C(=O)N2CC(C)C)cc1,2,2,89*,3,-17
Cn1cc2cc([N+](=O)[O-])ccc2n1,1,0,19,5,-21
C=CCN1CN(Cc2ccco2)CNC1=S,-3,-3,62*,3,-8
O=C1CN(C(=O)c2ccc(Cl)c(S(=O)(=O)N3CCc4ccccc43)c2)c2ccccc2N1,0,0,·,-5,-14
C#CC[N+](C)(C)CCCCCCCCCCCC,9,80*,-1,76*,24
Nc1c(C(=O)c2ccccc2)sc2nsc(SCCN3CCOCC3)c12,-2,-2,·,4,-37
CCOC(=O)C1=C(C)N(c2ccc(C)cc2)C(=O)/C1=C\c1ccc(O)c(OC)c1,1,-5,·,29*,-2
CCOCCCNC(=O)c1c(N)n(-c2ccc3c(c2)OCO3)c2nc3ccccc3nc12,22,36*,·,60*,-1
CCCCCCn1c(=O)[nH]c2c(c1=O)CCC2,-3,-4,·,4,-12
O=C(Nc1cccc(S(=O)(=O)Nc2ccc(Cl)cc2)c1)c1ccc(Cl)nc1,13,41*,2,52*,-8
O=C(CSc1cccc[n+]1[O-])N1CCCCCC1,-1,0,1,6,-31
N=c1ccn(Cc2ccccc2Cl)cc1,5,81*,24,65*,-15
SMILES,IEC-6 tox,Ba/F3 V617F tox,APP transl inh,BaF3 parental,KLF5 inhibitor
Cc1ccc(CNC(=O)CCc2nnc3ccc(N4CCC5(CC4)OCCO5)nn23)cc1,-1,·,·,·,4
CCOC(=O)c1ccc(Nc2nc(-c3cccnc3)nc3ccccc23)cc1,1,20,17,0,-6
CCN(CC)CCn1cnc2c([nH]c3cccc(OC)c32)c1=O,10,6,7,69*,-32
Cc1ccc(-c2c[n+](Cc3cccc(Cl)c3)c3n2CCC3)cc1,4,82*,·,75*,-1
O=C1C2C3C=CC(CO)(O3)C2C(=O)N1c1ccccc1-c1ccccc1 (stereo not given),8,3,70*,0,-10
O=C(Nc1nc2ccc(S(=O)(=O)N3CCCCC3)cc2s1)C1CCCO1 (stereo not given),-1,-2,-2,6,-24
OCC1(CCCc2ccccc2)CCN(Cc2cnc(N3CCOCC3)s2)CC1,-2,-2,-8,64*,-23
Cc1c(C(=O)N/N=C/c2ccc(Cl)cc2)[nH]c2ccc(Cl)cc12,11,5,93*,9,-5
CC(=O)N(C)c1cccc([N+](=O)[O-])c1,-6,-5,87*,0,-12
CS(=O)(=O)N1CCC(C(=O)Nc2c(F)cccc2F)CC1,-5,0,-7,70*,-11
CCOC(=O)C(=CNc1cc(C)nn1-c1ccc(C)cc1)C(=O)OCC,10,24*,22,17,21
CC(C)(C)Nc1nc2nonc2nc1NC(C)(C)C,-2,35*,·,33*,-25
Cc1ccccc1C(=O)Nc1ccc(Cl)cn1,-2,-4,-68,2,-85
CC1=CC2=NC(=O)CC(C)(C(=O)N(CC(=O)NC3CCCC3)Cc3ccccc3)N2C=C1 (stereo not given),-2,·,·,·,-1
O=C(O)c1ccc(Cl)c(S(=O)(=O)NCC2CCCO2)c1 (stereo not given),-2,2,57*,3,-22
Fc1ccccc1Cn1c2[n+](c3ccc(C(F)(F)F)cc31)CCCCC2,1,15,-20,33*,-20
NS(=O)(=O)c1ccc(-c2ccc(/C=N/NC(=O)c3ccc([N+](=O)[O-])cc3)o2)cc1,4,-1,·,50*,6
O=C1c2cccc3c(N4CCCCC4)ccc(c23)C(=O)N1c1ccccn1,-1,-5,1,0,-17
N=C1C(c2ccccc2)=C(O)CN1c1cccc(O)c1,-2,2,-6,-3,-2
Cc1nn(C)c(C)c1CN(Cc1nc(CCC(C)C)no1)C(C)C,9,53*,16,81*,6
Cc1ccc(Oc2ccc(-c3nc(N)nc(N)n3)cc2)cc1C,6,-5,92*,4,-20
Cc1cccc(N=Nc2ccc(O)c3ncccc23)c1,3,1,72*,1,16
CN(C)/C=C/C1=CC(=O)CC(C)(C)C1,-2,0,-13,2,19
COc1ccccc1OCC(=O)NN=C(Cc1ccccc1)Cc1ccccc1,6,0,9,5,-32
CC(C(=O)N1CCc2ccccc21)N1CCc2ccccc2C1 (stereo not given),4,9,-11,41*,-33
SMILES,IEC-6 tox,Ba/F3 V617F tox,APP transl inh,BaF3 parental,KLF5 inhibitor
C#CCOCCOCCOCCNc1nc(N2CCN(C(=O)[C@H]([C@@H](C)O)n3cc(CCCCN)nn3)CC2)nc(N2CCN(C(=O)[C@H](Cc3ccc(O)cc3)n3cc(CCO)nn3)CC2)n1,0,-4,9,63*,-2
O=C(NNc1c2ccccc2nc2ccccc12)c1ccc(O)cc1,4,49*,6,65*,-6
Cn1c2ccccc2c2cc([N+](=O)[O-])ccc21,-1,-5,·,2,-32
O=C(Nc1ccc(Br)cc1)c1cccc(-n2cnnn2)c1,-1,·,·,·,-28
CC(C)(C)OC(=O)CNC(=O)c1nc[nH]c1C(=O)N1CCc2ccccc2C1,-6,·,·,·,12
COc1cc(C(=O)Nc2c(C(=O)O)[nH]c3ccc(Br)cc23)cc(OC)c1OC,8,·,·,·,-22
O=C(CN1C(=O)/C(=C/c2ccccc2)SC1=S)N1CCN(CCc2ccccn2)CC1,9,·,·,·,-31
